PI4K2A inh – qHTS for small molecular inhibitors of PI4K2A; Phosphatidylinositol 4-kinase type 2-alpha (Homo sapiens), Q9BTU6; purified PI4K2A, ADP-Glo luminescence, 1 h; hits give low values; activity change, negative = inhibition, % at 76.9 µM; hit rate 0.13% among 420,000; AID 1346378, 2018; in the data active = activity change below about -50%; inconclusive = mostly about -30% to -49%;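 note: -100% = wells without enzyme as full effect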
Target sequence (Q9BTU6 whole entry, looked up): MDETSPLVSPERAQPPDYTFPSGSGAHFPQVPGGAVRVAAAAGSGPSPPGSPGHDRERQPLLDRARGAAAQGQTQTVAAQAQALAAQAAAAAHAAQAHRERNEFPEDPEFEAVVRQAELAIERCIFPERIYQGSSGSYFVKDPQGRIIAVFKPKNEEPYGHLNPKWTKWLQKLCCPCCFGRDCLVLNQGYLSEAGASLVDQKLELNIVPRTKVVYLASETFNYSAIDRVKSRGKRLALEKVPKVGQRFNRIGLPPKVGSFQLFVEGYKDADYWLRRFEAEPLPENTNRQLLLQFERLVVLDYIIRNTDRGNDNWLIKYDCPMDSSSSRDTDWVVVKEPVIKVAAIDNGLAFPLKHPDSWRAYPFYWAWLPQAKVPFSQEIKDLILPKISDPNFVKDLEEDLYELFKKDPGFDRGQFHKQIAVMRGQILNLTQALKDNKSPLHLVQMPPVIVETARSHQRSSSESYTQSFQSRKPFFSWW
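In this quantitative HTS, ADP production by PI4K2A was quantified luminescently after 1 h at ambient temperature; 100 microM adenosine served as plate-quality control.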
KB-3-1 tox – qHTS assay for MDR1-selective chemotherapeutics: Primary screen using the parental adenocarcinoma cell KB-3-1 | AID 1347075, 2019 | Potency, µM (highest dose often 46.1 µM), most hits filed as cytotoxic | hit rate 1.4% among 400,000 | KB-3-1 viability, CellTiter-Glo ATP luminescence, 72 h; note: potency is the fitted concentration of half-maximal effect; nearly all actives have a fitted effect of over 60% in size
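Here the drug-naive KB-3-1 line serves as comparator for MDR sub-line selectivity; cells received compound titrations, 72 h at 37 °C, then CellTiter-Glo readout.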
A549 tox-1 – Nrf2 qHTS screen for inhibitors: counterscreen for cytotoxicity. hit rate 0.16% among 390,000. Potency, µM (top dose mostly 46 µM), for inactives: at the top dose activity change, negative = cytotoxicity, actives largely listed as inhibitors. AID 504648, 2011. A549 ARE-Fluc cells, CellTiter-Fluor viability, 18-24 h; note: potency is the fitted concentration of half-maximal effect
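A549 ARE_Fluc cells in 5% FBS OPTI-MEM were exposed to compounds in concentration-response for 18-24 h at 37 deg C. Viability was read by CellTiter-Fluor fluorescence (Ex 405/Em 525) after 30 min, before the luciferase read.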
Giardia kill – Small Molecules that selectively kill Giardia lamblia: qHTS; Giardia lamblia trophozoite viability; activity change, % at 7.66 µM, hits read low; AID 540267, 2011; hit rate 0.15% among 340,000; in the data active = activity change below about -80%; inconclusive = between about -30% and that limit;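 note: parasites exposed to compound for two days anaerobically before the ATP read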
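Giardia lamblia trophozoites (100 cells/well) were incubated with compounds for 48 h at 37 deg C under anaerobic conditions. Viability was read as ATP content by one-step luminescence after 15-30 min at room temperature.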
Nrf2 block – Nrf2 qHTS screen for inhibitors; A549 ARE-Fluc reporter, luciferase luminescence, 18-24 h; Potency, µM (series often up to 46 µM), inactives show at the top dose activity change, negative = inhibition, actives largely listed as inhibitors; hit rate 2.1% among 360,000; note: potency is the fitted concentration of half-maximal effect; nearly all actives have a fitted effect of over 60% in size
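Reporter: ARE-Fluc in A549. Exposure: 18-24 h, 37 °C, 5% CO2, 5% FBS OPTI-MEM. Readouts: fluorescent cytotoxicity (CellTiter-Fluor), then luminescent Nrf2 signal after BugLite.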
KB-V1 MDR tox – qHTS assay for MDR1-selective chemotherapeutics: Primary screen using the drug-selected MDR subline cells KB-V1 | KB-V1 MDR cells viability, CellTiter-Glo, 72 h | Potency, µM (top dose mostly 46.1 µM), usual class: cytotoxic | hit rate 3.4% among 400,000 | AID 1347076, 2019; note: potency is the fitted concentration of half-maximal effect; nearly all actives have a fitted effect of over 60% in size
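Drug-selected KB-V1 cells, grown in DMEM lacking phenol red with 10% FBS, receive compound titrations; after three days at 37 degrees C, surviving cell ATP is quantified by CellTiter-Glo luminescence and responses normalized and curve-fitted.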
FLuc enzyme inh – Nrf2 qHTS screen for inhibitors: Purified Fluc Biochemical Counterscreen for Hit Validation; shares compounds with Nrf2 block; purified firefly luciferase, luminescence inhibition; Potency, µM (titrated, usually from 57.5 µM), without a hit: top-dose activity change, negative = inhibition, most hits filed as inhibitors; hit rate 4% among 1,400; AID 720522, 2013; note: potency is the fitted concentration of half-maximal effect; nearly all actives have a fitted effect of over 65% in size
A549 tox-2 – Nrf2 qHTS screen for inhibitors: A549 ARE-Fluc Cytotoxicity Counterscreen for Hit Validation; shares compounds with Nrf2 block; A549 ARE-Fluc cells, cytotoxicity counterscreen; Potency, µM (highest dose often 46.1 µM), for the others: at the top dose activity change, negative = cytotoxicity, actives largely listed as inhibitors; hit rate 2% among 1,400;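 note: potency is the fitted concentration of half-maximal effect; cells exposed to compounds for 18 to 24 hours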
ARE-Fluc inh – Nrf2 qHTS screen for inhibitors: Nrf2 A549 ARE-Fluc Confirmation Assay for Hit Validation. shares compounds with Nrf2 block. A549 ARE-firefly luciferase reporter, luminescence. Potency, µM (top dose mostly 46.1 µM), for the others: at the highest dose activity change, negative = inhibition, hits mostly inhibitors. hit rate 74% among 1,400; note: potency is the fitted concentration of half-maximal effect; nearly all actives have a fitted effect of over 65% in size
An asterisk follows results filed as active. Only some compounds are listed: those with a hit (about 5.7% of all), similar ones and a draw of the others. Unless noted, calls come from the whole dose curve; as a rule, active = well fitted curve in the direction sought with a large enough effect; inconclusive = small, poorly fitted or top-dose-only effect, or another doubt; inactive = no such curve, though single readings can be large; an effect the other way counts as inactive or inconclusive. Unless noted, % is set by controls: 0 for no effect and ±100 for the full control effect.

`CCc1ccc(S(=O)(=O)N(C(=O)c2ccncc2)c2ccc3oc(C)c(C(=O)OC)c3c2)cc1` gave PI4K2A inh 1, A549 tox-1 -13%, Nrf2 block 6.5µM*, FLuc enzyme inh -8%, A549 tox-2 -13% and ARE-Fluc inh 10µM*.
Cc1ccc(C)c(N2CCN(C(=O)CCc3c(C)nn(-c4ccc(N5CCCC5)nn4)c3C)CC2)c1 was read as PI4K2A inh -7, A549 tox-1 -11% and Nrf2 block inconclusive.
Screening O=c1[nH]c(=O)n(Cc2ccco2)c2c1C(C(F)(F)F)(C(F)(F)F)N=C(c1ccc(F)cc1)N2 returned PI4K2A inh 3, KB-3-1 tox inconclusive, A549 tox-1 -29%, Giardia kill 4, Nrf2 block 4.1µM*, KB-V1 MDR tox inconclusive, FLuc enzyme inh 3%, A549 tox-2 -23% and ARE-Fluc inh 2.9µM*.
Screening Cc1ccc([N+](=O)[O-])cc1N=Nc1c(-c2ccc([N+](=O)[O-])cc2)[nH]n(C(N)=S)c1=O returned PI4K2A inh -5, KB-3-1 tox inactive, A549 tox-1 inconclusive, Giardia kill 6, Nrf2 block inconclusive and KB-V1 MDR tox inconclusive.
`COc1cc2c(NC3CCN(C(C)C)CC3)nc(N3CCCN(C)CC3)nc2cc1OCCCN(C)C` gave KB-3-1 tox 2.3µM*, KB-V1 MDR tox inactive, FLuc enzyme inh -1%, A549 tox-2 inconclusive and ARE-Fluc inh 1.6µM*.
COc1ccc2[nH]c(=O)c3c(c2c1)OC(C)(C)C=C3 was read as PI4K2A inh 3, KB-3-1 tox inconclusive, A549 tox-1 -18%, Giardia kill 1, Nrf2 block 8.2µM*, KB-V1 MDR tox inconclusive, FLuc enzyme inh -14%, A549 tox-2 -23% and ARE-Fluc inh 12µM*.
Screening COC(C(=O)C(O)C(C)O)C1Cc2cc3cc(OC4CC(OC5CC(O)C(O)C(C)O5)C(O)C(C)O4)c(C)c(O)c3c(O)c2C(=O)C1OC1CC(OC2CC(OC3CC(O)C(OC)C(C)O3)C(O)C(C)O2)C(O)C(C)O1 (centres undefined) returned PI4K2A inh -6, KB-3-1 tox 0.18µM*, A549 tox-1 inconclusive, Giardia kill -3, Nrf2 block 0.12µM*, KB-V1 MDR tox inactive, FLuc enzyme inh -4%, A549 tox-2 -21% and ARE-Fluc inh 0.37µM*.
Screening Cc1sc(N/N=C/c2ccco2)nc1-c1ccccc1 returned PI4K2A inh 3, KB-3-1 tox inactive, A549 tox-1 -5%, Giardia kill 10, Nrf2 block 8% and KB-V1 MDR tox inactive.
O=C(Nc1cccc([N+](=O)[O-])c1)c1ccc([N+](=O)[O-])o1 was read as PI4K2A inh -1, KB-3-1 tox inactive and KB-V1 MDR tox inconclusive.
Screening O=C(c1ccc2c3n(nc2c1)-c1ccc(Cl)cc1CO3)N1CCOCC1 returned PI4K2A inh -15, KB-3-1 tox inactive, A549 tox-1 -5%, Giardia kill -16, Nrf2 block inconclusive and KB-V1 MDR tox inconclusive.
